Laboratory results as given in PubChem BioAssay (NCI).
This is part of a sample that, as a whole, favours compounds with a hit. Of some 83,000 tested, about 20% had one in any assay.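 48-hour exposure, single concentration, 96-well plates; percent growth endpoint where 0 means no net growth. Active: below 10.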 Values without a mark were called inactive. Activity calls are given as the source filed them.

These compounds were tested on HT29 colon (assay: NCI-60 one-dose screen, 48 h (100 = growth as untreated, 0 = no growth, -100 = all killed)). Conditions: 10 µM.
Description: Growth inhibition of the HT29 human tumor cell line is measured as a screen for anti-cancer activity. Cells are grown in 96 well plates and exposed to the test compound for 48 hours. Compounds are tested at a single concentration, which is 10^-5 M for most compounds. The reported endpoint is percent growth (GI% or GIPRCNT), where numbers from 0 - 100% represent growth inhibition, and numbers from -100% - 0 represent cell death. For example, a value of 40 represents 60% growth inhibition. A value of 0 means no net growth occurred over the course of the experiment. A value of -40 indicates 40% of cells at the beginning of the experiment died by the end of the experiment. A value of -100 means all cells are dead at the end of the experiment.
NCI-60 Human Tumor Cell Lines Screen was performed using the standard one-dose NCI protocol, which is described in more detail at https://dtp.cancer.gov/discovery_development/nci-60/default.htm.
Compounds with GIPRCNT values below 10 were considered active. Activity score was based on GIPRCNT using the following formula: […]
Score is 0 for GIPRCNT values of 100 or above, 50 for GIPRCNT values of 0, and 100 for GIPRCNT values of -100.

| SMILES | growth |
| --- | --- |
| COc1ccc2c(c1)CC=C1[C@@H]2CC[C@]2(C)C(=O)/C(=N/O)C[C@@H]12 | 67.8% |
| C/C=C/CSC(C)(C)C(=O)NC | 98.1% |
| CCC(C)[C@H](NC(C)=O)C(=O)N[C@@H](CCCNC(=N)N)C(=O)N[C@@H](CCCCN)C(=O)N[C@@H](CC1CCC(O)CC1)C(=O)NC(C(=O)N[C@@H](CCSC)C(=O)N[C@@H](CCCNC(=N)N)C(=O)N[C@@]1(C)CCC/C=C\CCC[C@@](C)(C(=O)NC(C(=O)N[C@@H](CCC(=O)O)C(=O)N[C@@H](CC(C)C)C(=O)N[C@H](C(=O)N[C@@H](CCC(=O)O)C(N)=O)C(C)C)[C@@H](C)O)NC(=O)[C@H](CCC(N)=O)NC(=O)[C@H](CC(C)C)NC(=O)[C@H](CC(C)C)NC1=O)[C@@H](C)O (stereo not given in full) | 90.6% |
| COc1cc(/C=C/c2cc(/C=C/c3ccc(O)c(OC)c3)nc(N)n2)ccc1O | -76.2% (active) |
| NC(N)=N/N=C(\N=Nc1ccccc1)c1ccc(Cl)cc1 | 21.2% |
| CN(C)CCN(Cc1ccccc1)c1ccc2ccccc2n1 | 89.7% |
| C[n+]1c2ccccc2nc2ccccc21 | 21.2% |
| CCCCN(CCCC)C(=O)[C@H](CC)[C@@H]1CC[C@@H](C)[C@@H]([C@H](C)[C@@H](O)[C@@H](C)C(=O)[C@H](CC)C2O[C@]3(C=C[C@@H](O)[C@]4(CC[C@@](C)([C@H]5CC[C@](O)(CC)[C@H](C)O5)O4)O3)[C@H](C)C[C@@H]2C)O1 (stereo not given in full) | 7.79% (active) |
| CC(=O)[C@@]12O[C@](C)(c3ccccc3)O[C@@H]1CC1C3CCC4=CC(=O)CC[C@]4(C)C3CC[C@@]12C (stereo not given in full) | 69.6% |
| CC(=O)Nc1ccc(S(=O)(=O)c2ccnc3cc(Cl)ccc23)cc1 | 93.7% |
| COc1cc2cc(Oc3ccc(NC(=O)c4ccccc4)cc3)c(C)nc2cc1OC | 104% |
| N#Cc1cnn(C(=O)c2nn(-c3ccc(Cl)cc3)cc2O)c1N | 29.1% |
| CCOC(=O)c1cc(C(=O)c2cc(OC)cc(OC)c2)n2nc(C)ccc12 | 3.72% (active) |
| C=C(C)[C@@H]1CC[C@]2(COCCC#N)CC[C@]3(C)[C@H](CC[C@@H]4[C@@]5(C)Cc6c([nH]c7ccccc67)C(C)(C)[C@@H]5CC[C@]43C)[C@@H]12 | 89.7% |
| O=S(=O)(NCCCNc1nccc(-c2cn(-c3ccccc3)nc2-c2ccc(Cl)c(O)c2)n1)c1ccccc1 | 60.5% |
| CNC(=O)c1cc(Oc2ccc3c(c2)sc2nc(-c4ccc(N)cc4)cn23)ccn1 | 0.705% (active) |
| CN(C)c1nc(N)c2nccnc2n1 | 110% |
| O=C1Cc2cc(CCN3CCN(c4nsc5ccccc45)CC3)c(Cl)cc2N1 | 90.1% |
| COc1ccc(/C=C2\CCCC3=C2NC(N)=NC3c2ccc(OC)cc2)cc1 (stereo not given) | 93.2% |
| CN1CCN(C2=Nc3ccccc3Oc3ccc(Cl)cc32)CC1 | 88.3% |

| SMILES | growth |
| --- | --- |
| Cc1ccc(Cl)cc1NC(=O)CCl | 82.9% |
| O=C1/C=C/[C@@H](O)[C@@H]2C[C@@H](O)C[C@H]2/C=C/CCC[C@H](CCc2ccc(NC(=S)Nc3ccc4c(c3)C(=O)OC43c4ccc(O)cc4Oc4cc(O)ccc43)cc2)O1 | 1.54% (active) |
| Nc1nc(-c2cccnc2)nc2c1sc(=S)n2-c1ccccc1 | 94.6% |
| C=C(NC(=O)C(=C)NC(=O)c1csc(C2=NC3c4csc(n4)C4NC(=O)c5csc(n5)C(C(C)(O)C(C)O)NC(=O)C5CSC(=N5)C(=CC)NC(=O)C(C(C)O)NC(=O)c5csc(n5)C3(CC2)NC(=O)C(C)NC(=O)C(=C)NC(=O)C(C)NC(=O)C(C(C)CC)NC2C=Cc3c(C(C)O)cc(nc3C2O)C(=O)OC4C)n1)C(N)=O (stereo not given) | 3.8% (active) |
| CCOS(=O)(=O)c1c(C(C)C)cc(C(C)C)cc1C(C)C | 112% |
| O=c1c(Br)ccc(Br)cc1Br | -41.6% (active) |
| COc1cc(/C=C2\CCCC3C2=Nc2ccccc2NC3c2cc(OC)c(OC)c(OC)c2)cc(OC)c1OC (stereo not given) | -3.94% (active) |
| O=C(N/N=C/c1ccc(Cl)cc1)c1ccc(Cc2n[nH]c(=O)c3cccnc23)cc1 | 99.3% |
| C1CN(CC2CCC(CN3CCOCC3)O2)CCO1 (stereo not given) | 102% |
| COc1ccc(-c2nn(-c3cccc(Cl)c3)cc2-c2cc(-c3ccccc3)[nH]c(=O)c2C#N)cc1 | 55.6% |
| C/C=C/C1=CN2C(=O)c3cc(OC4OC(C)C(NC)C(C)(O)C4O)c(C)c(O)c3N=C[C@@H]2C1 (stereo not given in full) | 5.18% (active) |
| O=C(O)c1ccc(-n2cc(CNc3ccc(Cl)cc3)c(-c3ccccc3)n2)cc1 | 102% |
| CC1C(=NC(=O)c2cnccn2)C(C)C(c2ccc(Cl)cc2)NC1c1ccncc1 (stereo not given) | 73% |
| O=C1c2ccccc2C(=O)N1CCCCNc1ccccc1 | 110% |
| CSc1ccc(-c2cc(-c3ccc(NC(=O)CCCN4CCCC4)cc3)nc(-c3ccc(NC(=O)CCCN4CCCC4)cc3)c2)cc1 | 21.9% |
| C#C[C@]1(O)CCC2C3CCc4cc(OC5CCCC5)ccc4C3CC[C@@]21C (stereo not given in full) | 0.124% (active) |
| COc1cc(-c2csc(NC(=O)Nc3ccc(Cl)c(C(F)(F)F)c3)n2)cc(OC)c1OC | 4.27% (active) |
| CO[C@H]1CC(O[C@@H]2/C(C)=C/C[C@@H]3C[C@@H](C[C@]4(C=C[C@H](C)[C@@H](C5CCCCC5)O4)O3)OC(=O)[C@@H]3C=C(C)[C@@H](O)[C@H]4OC/C(=C\C=C\[C@@H]2C)[C@]43O)O[C@@H](C)C1O[C@H]1C[C@H](OC)[C@@H](O)[C@H](C)O1 (stereo not given in full) | -71.9% (active) |
| CCOC(=O)c1sc2ncnc(Nc3ccc4c(cnn4C(=O)Nc4ccc(C)c(Cl)c4)c3)c2c1C | 90% |
| O=C(Nc1nc(-c2ccccc2)nc2c1sc(=S)n2-c1ccccc1)C(F)(F)F | 94.8% |
